The source of these data is ChEMBL document CHEMBL1201862, “PubChem BioAssay data set” (2004).

The whole screen tested about 400,000 compounds, of which about 2,100 (0.53%) were called active. Roughly 14% stayed inconclusive and do not appear here. The rule behind the calls is not given here. Only a selection was taken, and actives are over-represented in it overall.

The target in the test is Ataxin-2 (Homo sapiens) (UniProt Q99700). The test is described as follows: qHTS for Inhibitors of ATXN expression. It counts as functional.
Ataxin-2 (Homo sapiens), sequence (Q99700 whole entry): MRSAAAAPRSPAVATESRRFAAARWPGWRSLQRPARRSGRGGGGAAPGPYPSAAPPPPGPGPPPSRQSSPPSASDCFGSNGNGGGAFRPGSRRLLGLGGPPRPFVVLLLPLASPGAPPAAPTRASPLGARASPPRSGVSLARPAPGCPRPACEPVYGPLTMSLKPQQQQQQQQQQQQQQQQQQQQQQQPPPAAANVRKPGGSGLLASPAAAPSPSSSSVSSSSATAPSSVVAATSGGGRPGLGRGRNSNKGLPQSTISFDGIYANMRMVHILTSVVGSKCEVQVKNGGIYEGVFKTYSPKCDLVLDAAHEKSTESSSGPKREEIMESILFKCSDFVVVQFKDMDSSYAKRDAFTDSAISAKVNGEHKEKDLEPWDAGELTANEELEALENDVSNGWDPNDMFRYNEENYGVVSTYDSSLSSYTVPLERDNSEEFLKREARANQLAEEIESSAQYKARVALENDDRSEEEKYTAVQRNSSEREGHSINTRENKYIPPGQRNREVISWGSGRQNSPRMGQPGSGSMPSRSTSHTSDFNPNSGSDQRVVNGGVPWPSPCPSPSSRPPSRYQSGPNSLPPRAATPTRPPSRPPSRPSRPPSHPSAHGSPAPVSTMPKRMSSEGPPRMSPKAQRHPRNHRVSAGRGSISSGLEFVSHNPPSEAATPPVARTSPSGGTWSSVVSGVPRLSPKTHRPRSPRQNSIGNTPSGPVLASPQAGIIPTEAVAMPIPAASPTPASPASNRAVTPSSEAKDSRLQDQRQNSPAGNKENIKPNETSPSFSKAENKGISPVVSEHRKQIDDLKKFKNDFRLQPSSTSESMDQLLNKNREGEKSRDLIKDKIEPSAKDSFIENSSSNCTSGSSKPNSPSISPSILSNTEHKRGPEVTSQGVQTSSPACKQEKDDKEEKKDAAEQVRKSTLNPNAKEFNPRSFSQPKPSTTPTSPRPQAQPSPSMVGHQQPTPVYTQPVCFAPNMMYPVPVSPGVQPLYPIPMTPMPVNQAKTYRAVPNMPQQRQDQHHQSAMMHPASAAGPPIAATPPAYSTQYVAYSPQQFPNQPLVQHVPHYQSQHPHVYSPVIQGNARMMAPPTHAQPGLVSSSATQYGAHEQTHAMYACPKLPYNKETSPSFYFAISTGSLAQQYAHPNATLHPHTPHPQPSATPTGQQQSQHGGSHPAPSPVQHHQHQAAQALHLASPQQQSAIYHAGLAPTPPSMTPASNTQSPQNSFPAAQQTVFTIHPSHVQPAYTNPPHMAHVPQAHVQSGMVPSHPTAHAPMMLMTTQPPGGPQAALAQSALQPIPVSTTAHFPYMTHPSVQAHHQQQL
Turning to `Cc1nn(-c2ccccc2)c(Cl)c1C(=O)NNC(=O)c1ccncc1`, the Potency result is “inactive”.
For the molecule `CC(=O)c1c(C)[nH]c(C(=O)COC(=O)COc2ccccc2F)c1C`, the Potency result is “inactive”.
In the case of `Cc1cccc(C(=O)N2CCC(=O)N([C@H](COCc3ccc(Cl)cc3)Cc3ccccc3)CC2)c1`, the Potency is 39.8 µM (active).
For `c1ccc(CCNc2ccnc3cc4ccccc4cc23)cc1`, the Potency result is “inactive”.
On to `COc1cc(CCNC2=CC(=O)c3ncccc3C2=O)ccc1O`, for which the Potency was 16.8 µM (active).
Consider `Cc1c(Cl)cccc1NC(=O)C1CCCN(C(=O)c2cnn(-c3ccccc3)c2-n2cccc2)C1` (configuration not stated), for which the Potency is 39.8 µM (active).
In the case of `COc1cc2ccc(=O)oc2cc1O` it was “inactive”; in that of `CC1=NN(c2ccccc2)C(=O)C1/C=N/c1ccc(N(C)C)cc1` (configuration not stated), “inactive”; in that of `CCC(=O)NC(=S)Nc1ccc(S(=O)(=O)NC2CCCCC2)cc1`, “inactive”.
As for `Cc1ccccc1N1C(=O)C(Cc2ccc(F)cc2)S/C1=C(\C#N)C(N)=O` (configuration not stated), the Potency result was “inactive”.
For `O=C(Nc1nc2ccc([N+](=O)[O-])cc2s1)c1ccc(S(=O)(=O)N2CCCc3ccccc32)cc1`, the Potency result is “inactive”.
Turning to `CCOC(=O)c1sc(NC(=O)c2ccoc2C)c(C(N)=O)c1C`, the Potency entry is “inactive”.
The figure for `OC1=C2C(=Nc3ccccc3SC2c2ccc(Cl)c(Cl)c2)c2ccccc21` (configuration not stated) is 31.6 µM (active); for `CCN1/C(=C/c2ccc3cc(C)ccc3[n+]2CC)Sc2cc(C)ccc21` it is 10.6 µM (active).
`c1ccc(-c2cn3nc4c(nc3n2)CCCC4)cc1`: the Potency result is “inactive”.
For `Cc1c(CC(=O)NCCC(C)C)c(=O)oc2cc3c(cc12)CCC(C)(C)O3`, the Potency is 39.8 µM (active).
As for `COc1c(CC=C(C)C)c(O)cc2oc(=O)c3c4ccc(O)cc4oc3c12`, the Potency result was “inactive”.
Turning to `CN(Cc1ccon1)C(=O)CC1C(=O)NCCN1CC(C)(C)C` (configuration not stated), the Potency entry is “inactive”.
Turning to `Cc1nn(-c2ccccc2)c(N2CCCC2)c1/C=N/Nc1ccc(S(=O)(=O)Nc2ccccc2)cc1[N+](=O)[O-]`, the Potency was 31.6 µM (active).
For the molecule `COc1cc(/C=C2\Oc3cc(O)ccc3C2=O)ccc1O`, the Potency result was “inactive”.
As to `CCN(C(=O)C(C)N1C(=O)/C(=C/c2ccco2)SC1=S)C1CCS(=O)(=O)C1` (configuration not stated), the Potency was 28.2 µM (active).
In the case of `CN(C)CC1CCC/C(=C\c2ccc(OC(=O)/C=C/c3ccccc3)cc2)C1=O` (configuration not stated) it was 35.5 µM (active); in that of `CCC(c1nnnn1Cc1ccco1)N(CCc1ccccc1)Cc1cc2cc(C)ccc2nc1O` (configuration not stated), 39.8 µM (active); in that of `CCOC(=O)c1c(NC(C)=O)sc2c1CCC(/C=N/CCCN(CC)CC)=C2Sc1ccccc1`, 39.8 µM (active).
For `CCc1c(C)sc(NC(=O)c2cc(-c3cc(OC)ccc3OC)on2)c1C#N`, the Potency was 22.4 µM (active).
As to `O=C(Nc1nc2n(n1)C(c1ccccc1)C=C(c1ccccc1)N2)c1ccccc1` (configuration not stated), the Potency result was “inactive”.
`CC(C)Oc1ccc(C(CCN)C2CCCCC2)cc1` (configuration not stated): the Potency was 25.1 µM (active).
With `CC(/C=N\NC(=O)Cn1cncn1)=C/c1ccc(C(C)C)cc1`, the Potency entry was “inactive”.
As for `COc1ccc(NC(=O)N(C)[C@H]2C[C@H]3c4[nH]c5ccc(-c6cccc(C)c6)cc5c4CCN3C[C@H]2[C@H](C)O)cc1`, the Potency is 39.8 µM (active).
As for `CN(C)CC(O)c1ccc(C=Cc2ccc(Cl)cc2)cc1` (configuration not stated), the Potency was 31.6 µM (active).
Turning to `CC(C)Cn1c(N)c(C(=O)NCC2CCCO2)c2nc3ccccc3nc21` (configuration not stated), the Potency result is “inactive”.
Take `O=C1NC[C@@H](Cc2cccc3ccccc23)N(CCc2cc(C(F)(F)F)cc(C(F)(F)F)c2)C1=O`: the Potency was 31.6 µM (active).
For the molecule `O=C1N/C(=C/c2cccn2-c2ccc(F)cc2)C(=O)N1Cc1ccccc1F`, the Potency entry was “inactive”.
In the case of `CCOc1ccccc1NC(=O)COC(=O)C(Cc1ccccc1)NC(=O)c1ccco1` (configuration not stated), the Potency entry is “inactive”.
The entry for `O=C(Nc1cc(Cl)ccc1O)C1CC(c2ccccc2O)=NO1` (configuration not stated) is “inactive”; for `O=C(O)c1ccc2nc(-c3cc4cc(Cl)ccc4oc3=O)[nH]c2c1` it is “inactive”; for `Cc1cccc(OCC(O)Cn2ccnc2C)c1` (configuration not stated) it is “inactive”.
Turning to `COc1ccc(C=CC(=O)c2ccc3cc(OC)c(OC)cc3c2)cc1OC`, the Potency entry is “inactive”.
Consider `Cc1ccc2nc3c(cc2c1)c(NC(=O)c1ccco1)nn3CC(C)C`, for which the Potency entry is “inactive”.
Regarding `Cc1ccc2nc3c(cc(C#N)c(=O)n3-c3nccs3)c(=O)n2c1`, the Potency entry was “inactive”.
As to `CN(C)c1ccc(C=Cc2nccc3ccccc23)cc1`, the Potency entry is “inactive”.
In the case of `COc1ccc(Cn2cc(C(=O)c3ccc(C)c(C)c3)c(=O)c3ccccc32)cc1` it was 31.6 µM (active); in that of `O=C(O)CSCC(=O)NCc1csc2ccc(Cl)cc12`, “inactive”; in that of `CN1CCN(C(=O)c2cc3nc(-c4ccco4)cc(C(F)(F)F)n3n2)CC1`, “inactive”.
Consider `Cc1ccc(/C=C2/SC(=S)N(CCC(=O)N3CCN(C)CC3)C2=O)cc1`, for which the Potency was 11.9 µM (active).
The entry for `N#Cc1c(O)nc2c(c1-c1cccnc1)COc1ccccc1-2` is “inactive”; for `NS(=O)(=O)c1ccc(CNC(=O)CNC(=O)Cc2ccccc2)cc1` it is “inactive”.
In the case of `C=CCN1C(=O)c2cccc3c(N4CCCCC4)ccc(c23)C1=O` it was “inactive”; in that of `COc1ccc(Cl)cc1C(=O)NNC(=O)c1[nH]nc2ccccc12`, “inactive”; in that of `COc1ccc(C2CC(c3ccc(C(F)(F)F)cc3)=NN2c2ccc(S(N)(=O)=O)cc2)cc1` (configuration not stated), “inactive”.
With `Cc1cccc(N2C(=O)/C(=C\Nc3cc(O)ccc3C)c3ccccc3C2=O)n1`, the Potency result is “inactive”.
As to `Cc1cc(O)nc(SCC(=O)Nc2ccnc3ccccc23)n1`, the Potency result was “inactive”.
In the case of `CC(=O)Nc1ccc2cc3ccc(NC(C)=O)cc3nc2c1` it was “inactive”.
Consider `Cc1ccc(C)c(-n2c(N)c(C#N)c3nc4ccccc4nc32)c1`, for which the Potency result is “inactive”.
For `CC(C)Cc1cc(C(=O)N2CCC(N3CCC(C(=O)N4CCCC4)CC3)CC2)[nH]n1`, the Potency result is “inactive”.
Consider `CCCCCCc1cc2cc(S(=O)(=O)c3ccc(F)cc3)c(=O)oc2cc1O`, for which the Potency result is “inactive”.
Take `CC(C)n1c(=N)c(C(=O)NCCc2ccccc2)cc2c(=O)n3ccccc3nc21`: the Potency entry is “inactive”.
With `CCc1nc2c(OCc3ccc(Cl)cc3Cl)cccn2c1N(C)C(C)=O`, the Potency is 31.6 µM (active).
For `CN1CCN(c2ccccc2NC(=S)NC(=O)c2cc3ccccc3o2)CC1`, the Potency is 39.8 µM (active).
As for `CCOc1cc2c(cc1/C=C1/NC(=O)N(CC(=O)OC)C1=O)OCO2`, the Potency entry is “inactive”.
For `Cc1nc2c(o1)C(=O)c1ccccc1C2=Nc1ccccc1`, the Potency was 31.6 µM (active).
Take `COc1cc2sc3cc(NCCCN4CCOCC4)ccc3c(=O)c2cc1OC`: the Potency result is “inactive”.
In the case of `COC(=O)c1cn(C(=O)c2cc(C)cc(C)c2)c2ccccc12` it was “inactive”; in that of `CC(=O)c1cccc(Nc2nc(-c3ccccc3)nc3ccccc23)c1`, “inactive”.
The figure for `COc1ccc(-c2cc(-c3cccs3)c(C#N)c(SCC(=O)NCc3ccccc3OC)n2)cc1` is 35.5 µM (active); for `O=C(CN(C(=O)c1ccccc1Cl)C1CCCCC1)Nc1ccc(Cl)c([N+](=O)[O-])c1` it is 35.5 µM (active).
In the case of `Cc1ccc2nc3c(cc(C(=O)NC4CCCC4)c(=N)n3C3CCCCC3)c(=O)n2c1` it was “inactive”.
Consider `O=C(O)c1ccc(-n2cc(-c3cc4ccccc4oc3=O)nc2S)cc1`, for which the Potency entry is “inactive”.
Take `Cc1ccc(CSc2nc3ccccc3c(=O)n2C)cc1`: the Potency result is “inactive”.
In the case of `CN(Cc1ccccc1)S(=O)(=O)c1csc(C(N)=O)c1` it was “inactive”; in that of `CCc1cc2c(-c3ccccc3)cc(=O)oc2c2c1OCN(Cc1ccc(F)cc1)C2`, “inactive”; in that of `O=C1CSC(c2cccc([N+](=O)[O-])c2)N1C1CC2CCC1C2` (configuration not stated), “inactive”.
As for `Cc1ccc(C2C=C(c3ccc(Cl)cc3)Nc3nc(NC(=O)c4ccco4)nn32)cc1` (configuration not stated), the Potency entry is “inactive”.
In the case of `COC(=O)c1cc2c(s1)-c1cc(F)ccc1OC2` it was “inactive”; in that of `O=S(=O)(/C=C/c1ccccc1)NCc1ccccc1Cl`, “inactive”; in that of `CCCCOc1c(C(=O)Nc2ccccc2)nnn1-c1ccccc1`, “inactive”.
`CCN(CCNC(=O)C1CCC(=O)N1Cc1ccc(C)cc1)c1ccccc1` (configuration not stated): the Potency entry is “inactive”.
With `C#CCNC(=O)C[C@@H]1C[C@@]2(C(=O)OCC)CCCC=C2N(CCCCCCCC)C1=O`, the Potency is 20 µM (active).
Regarding `CC1=CC(C)(C)Nc2ccc(OC(=O)C(C)N3C(=O)c4ccccc4C3=O)cc21` (configuration not stated), the Potency is 39.8 µM (active).
On to `COc1ccc(CCn2c(C)cc(C(=O)CCl)c2C)cc1OC`, for which the Potency is 39.8 µM (active).
Turning to `CCN1C(=O)/C(=C2/Sc3ccccc3N2CC)S/C1=N\c1nc[nH]n1`, the Potency result was “inactive”.
Regarding `N#C/C(=C\c1ccc(N2CCOCC2)o1)C(=O)NCCc1ccccc1`, the Potency entry was “inactive”.
Turning to `C=CCn1c(S)nnc1-c1oc2nc(-c3ccccc3)cc(-c3ccccc3)c2c1N`, the Potency result was “inactive”.
`C=C(C(=O)c1ccccc1)C(C)CC(=O)c1ccccc1` (configuration not stated): the Potency is 15.8 µM (active).
The entry for `CCCc1cc(=O)oc2cc(OCC(=O)NCCN3CCOCC3)c(Cl)cc12` is “inactive”.
The entry for `C/C(=N\Nc1nc2ccccc2[nH]1)c1ccc(Cl)s1` is “inactive”; for `CC(C)c1cccc(C(C)C)c1N=C(S)Nc1cccc(Cl)c1` it is “inactive”; for `COc1cc2c(cc1OC)C(c1ccc(-c3ccccc3Cl)o1)=NCC2` it is 39.8 µM (active).
Take `Cc1ccc(-c2cc(C(=O)NN3CCOCC3)c3cc(Br)ccc3n2)o1`: the Potency entry is “inactive”.
As to `O=C(c1nnsc1[S+]([O-])c1ccc(Cl)cc1)N1CCOCC1` (configuration not stated), the Potency was 20 µM (active).
Turning to `COc1ccc(C2CC(c3cccs3)=NN2c2ccc(F)cc2)cc1OC` (configuration not stated), the Potency result was “inactive”.
Turning to `CCN(CC)c1ccc(/C=C2\CCC(/C=N/NC(=O)c3ccc(=O)n(C)c3)=C2N2CCOCC2)cc1`, the Potency entry was “inactive”.
In the case of `CSc1ccccc1NC(=O)c1cc(CC(C)C)on1` it was “inactive”.
The figure for `COc1ccccc1CCn1cnc(Cc2ccccc2)c1C(C)C` is 39.8 µM (active).
Take `Cc1c(CC(=O)NCc2ccccc2Cl)c(=O)oc2cc(O)ccc12`: the Potency entry was “inactive”.
With `Cn1nnc(NC(=S)NC(=O)c2ccc3ccccc3c2)n1`, the Potency result is “inactive”.
Regarding `Cc1cccn2c(=O)c3cc(C(=O)NCCCN4CCCC4=O)n(C)c3nc12`, the Potency entry is “inactive”.
